Screening results deposited in PubChem BioAssay by The Scripps Research Institute Molecular Screening Center.
Fam108B inh: mouse Fam108B serine hydrolase inhibitors, primary screen, counter-screen for RBBP9 inhibitor project, biochemical, fluorescence polarization; recombinant Fam108B, FP-Rh probe fluorescence polarization; inhibition, % at 9.51 µM; 300,000 compounds, 0.33% hits; AID 1947, 2009;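 active = inhibition above the screen mean inhibition plus 3 SD, computed separately per campaign, cut at about 18% in these data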;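 also: inhibitors lower polarization as less probe binds the enzyme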
LYPLA1 inh: LYPLA1 inhibitors, primary screen, counter-screen for PME1 inhibitor project, biochemical, fluorescence polarization, FP-Rh probe ABPP | inhibition, % at 5.9 µM | recombinant LYPLA1 | 320,000 compounds, 0.16% hits | Acyl-protein thioesterase 1 (Homo sapiens), O75608;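 active = inhibition above the mean of all tested compounds plus 3 SD, set per campaign, cut at about 14% in these data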;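 also: inhibitors block serine hydrolase probe labeling of LYPLA1 so polarization falls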
LYPLA2 inh: LYPLA2 inhibitors, primary screen, counter-screen for PME1 inhibitor project, biochemical, fluorescence polarization, FP-Rh probe ABPP | Acyl-protein thioesterase 2 (Homo sapiens), O95372 | recombinant LYPLA2 | inhibition, % at 5.9 µM | 320,000 compounds, 0.38% hits | AID 2177, 2009;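 active = inhibition above the screen-wide mean plus 3 SD, limit set per campaign, cut at about 26% in these data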
GSTO1 inh: inhibitors of recombinant GSTO1, primary screen, counter-screen for RBBP9 inhibitor project, biochemical, fluorescence polarization; Glutathione S-transferase omega-1 (Homo sapiens), P78417; activity-based probe fluorescence polarization; inhibition, % at 5.96 µM; 300,000 compounds, 1.1% hits; AID 1974, 2009;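 active = inhibition above the campaign mean inhibition plus 3 SD, cut at about 35% in these data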
PREPL inhibitor: PREPL enzyme inhibitors, primary screen, biochemical, fluorescence polarization; Prolyl endopeptidase-like (Homo sapiens), Q4J6C6; recombinant PREPL, fluorescence polarization activity-based probe; inhibition, % at 5.96 µM; 320,000 compounds, 0.68% hits; in the data active = inhibition above about 43%
Target sequence (Q4J6C6 whole entry, looked up): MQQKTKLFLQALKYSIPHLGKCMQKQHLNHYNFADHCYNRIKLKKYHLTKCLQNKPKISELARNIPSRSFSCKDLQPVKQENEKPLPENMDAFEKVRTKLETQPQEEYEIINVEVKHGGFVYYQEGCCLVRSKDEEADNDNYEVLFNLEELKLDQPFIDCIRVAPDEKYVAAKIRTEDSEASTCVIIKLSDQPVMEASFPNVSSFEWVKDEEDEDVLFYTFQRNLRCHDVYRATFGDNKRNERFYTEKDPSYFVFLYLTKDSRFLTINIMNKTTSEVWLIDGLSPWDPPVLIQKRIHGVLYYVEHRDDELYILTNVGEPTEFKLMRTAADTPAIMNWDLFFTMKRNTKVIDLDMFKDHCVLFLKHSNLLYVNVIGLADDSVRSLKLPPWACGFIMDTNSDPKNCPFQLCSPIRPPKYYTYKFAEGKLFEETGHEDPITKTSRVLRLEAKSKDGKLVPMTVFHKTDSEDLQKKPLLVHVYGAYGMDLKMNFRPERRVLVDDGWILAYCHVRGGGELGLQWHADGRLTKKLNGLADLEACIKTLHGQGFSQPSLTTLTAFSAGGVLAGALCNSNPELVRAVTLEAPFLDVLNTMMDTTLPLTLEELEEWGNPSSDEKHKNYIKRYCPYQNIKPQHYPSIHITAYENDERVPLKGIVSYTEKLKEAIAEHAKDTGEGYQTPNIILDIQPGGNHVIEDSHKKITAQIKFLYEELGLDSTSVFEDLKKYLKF
PME-1 inh: PME-1 inhibitors via competitive probe labeling, primary screen, biochemical, fluorescence polarization, FP-Rh probe, HTS. Protein phosphatase methylesterase 1 (Homo sapiens), Q9Y570. recombinant PME-1. inhibition, % at 5.9 µM. 320,000 compounds, 0.53% hits;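 active = inhibition above the campaign mean of all compounds plus 3 SD, cut at about 26% in these data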;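 also: competitive labeling of PME-1 active site by serine hydrolase directed probe; inhibitors block probe labeling so polarization falls and inhibition rises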
GSTO1 inh conf: GSTO1 inhibitor hit confirmation, counter-screen for RBBP9 inhibitor project, biochemical, fluorescence polarization, triplicate; shares compounds with GSTO1 inh; recombinant GSTO1, probe fluorescence polarization; inhibition, % at 5.96 µM; 2,400 compounds, 54% hits;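 active = inhibition above the primary screen's cutoff, its mean inhibition plus 3 SD, cut at about 35% in these data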;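 also: loss of polarization as inhibitors block binding of rhodamine sulfonate ester activity probe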
GSTO1 ABPP inh: inhibitors of purified human GSTO1, late-stage follow-up, biochemical, gel ABPP, SE-Rh probe, percent inhibition; shares compounds with GSTO1 inh; recombinant GSTO1, gel ABPP SE-Rh probe fluorescence; inhibition, % at 1 µM; 130 compounds, 30% hits; AID 463110, 2010;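 active = inhibition of the enzyme GSTO1 above about 75%, limit read from the data; inactive = inhibition below that limit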
Each line names hits and unclear results; the compound was inactive in the other large screens (follow-up assays come after a bar, where shown). The list is not random: actives were taken first. Their share in the collection is about 1.9%.

Cc1ccc(CCNC(=O)Cn2ncc3c([nH]c4ccccc43)c2=O)cc1	none
COC(=O)CCCC1=CC2=C(c3ccccc3)C(=O)C(C)(OC(=O)C3CCCC3)C(=O)C2=CN1CCCCO (stereo not given)	GSTO1 inh 45.4 | GSTO1 inh conf inactive
COc1ccccc1CCC(=O)NNC(=O)c1cccs1	none (no result: Fam108B inh, LYPLA1 inh, LYPLA2 inh, GSTO1 inh, PME-1 inh)
CCOc1ccc(C(=O)N2CCN(c3cnn(-c4ccccc4)c(=O)c3Cl)CC2)cc1	none
C=CCn1c(N)c(C(=O)NCC2CCCO2)c2nc3ccccc3nc21 (stereo not given)	GSTO1 inh 79.9 | GSTO1 inh conf inactive
Nc1cc2nc3ccccc3oc-2cc1=O	GSTO1 inh 68.4 | GSTO1 inh conf 50.0
O=C(C1=NN[C@@H]2C(=O)N(Cc3ccccc3)C(=O)[C@H]12)c1ccc([N+](=O)[O-])cc1	none
COc1ccc(Nc2nc(N)c(C(=O)c3ccc(OC)cc3)s2)cc1	none
CC1=C(C(=O)N2CCCC(N3CCN(c4cccc(C(F)(F)F)c4)CC3)C2)OCCO1 (stereo not given)	none
Cc1cccc(OCC(=O)NNC(=O)c2ccccc2OCc2c(C)noc2C)c1	none (no result: Fam108B inh, GSTO1 inh)
CCCN1C(=S)c2ccccc2C1c1ccccc1 (stereo not given)	GSTO1 inh 60.1 | GSTO1 inh conf inactive
O=C(c1ccco1)N1CCN(c2ncnc3c2nnn3Cc2ccccc2Cl)CC1	none
CCN(C[C@H]1N[C@@](C)(C(=O)OC)[C@H]2C(=O)N(C)C(=O)[C@@H]12)C(=O)Nc1ccc(Cl)cc1	none (no result: Fam108B inh, LYPLA1 inh, LYPLA2 inh, GSTO1 inh, PME-1 inh)
COC(=O)CCC(=O)OC1(C)C(=O)C=C2C=C(C3CC3)N(CCN3CCOCC3)C=C2C1=O (stereo not given)	none
Cc1ccc2nc(/C(C#N)=C\c3ccc([N+](=O)[O-])o3)[nH]c2c1	GSTO1 inh 39 | GSTO1 inh conf inactive
CC1(C2CC2)NC(=O)N(CC(=O)N2CCN(c3cccc(C(F)(F)F)c3)CC2)C1=O (stereo not given)	none (no result: Fam108B inh, LYPLA1 inh, LYPLA2 inh, GSTO1 inh, PME-1 inh)
COc1ccc(NC(=O)CSc2nnc3n2CCCCC3)cc1S(=O)(=O)N1CCOCC1	none (no result: Fam108B inh, GSTO1 inh)
Cn1c(COc2ccccc2)nnc1SCC(=O)NC1CCCC1	none
Cc1ccc(N/N=C2\CC(=O)c3ccccc32)cc1Cl	GSTO1 inh 48.2 | GSTO1 inh conf inactive
COc1ccc(NC(=O)CCS(=O)(=O)c2ccc3c(c2)oc(=O)n3C)cc1	none
COC(=O)CCC(=O)OC1(C)C(=O)C=C2C=C(C3CC3)N(CCc3ccccn3)C=C2C1=O (stereo not given)	GSTO1 inh 43.2 | GSTO1 inh conf inactive
CCOc1ncccc1C(=O)N1CCN(C(=O)c2ccccc2)CC1	none
CN(Cc1ccccc1)C(=O)CC(c1ccccc1)c1cc(Cl)ccc1O (stereo not given)	GSTO1 inh 57.6 | GSTO1 inh conf inactive
Cc1cccc(NC2=C(NC(=O)c3ccccc3)C(=O)c3ccccc3C2=O)c1	GSTO1 inh 55.9 | GSTO1 inh conf 37.6
CCN1CCn2c3c(c4cc(Cl)ccc42)CCCC31 (stereo not given)	none
NC1=NC(=O)/C(=C\c2ccco2)S1	GSTO1 inh 41.1 | GSTO1 inh conf inactive
O=C(NC1=C(NC2CCS(=O)(=O)C2)C(=O)c2ccccc2C1=O)c1ccccc1 (stereo not given)	GSTO1 inh 80.8 | GSTO1 inh conf 71.2
CC(=O)c1ccc(OCC(=O)Nc2c(C)nn(-c3ccccc3)c2C)cc1	none
COc1ccc2ccc3c(c2c1)N=C[C@]1(O3)N(C)c2ccccc2C1(C)C	GSTO1 inh 85.8, PME-1 inh 44.6 | GSTO1 inh conf inactive
O=C1CCN2C=Nc3cccc4ccc1c2c34	GSTO1 inh 39.5 | GSTO1 inh conf inactive
NC(=O)CSc1nnc2ccc(-c3ccc(F)cc3)nn12	none
COC(=O)CCC(=O)OC1(C)C(=O)C2=CN(CCCOC(C)C)C(c3ccc(OC)cc3)=CC2=C(Br)C1=O (stereo not given)	GSTO1 inh 52 | GSTO1 inh conf 65
COc1ccc(-n2[nH]c(C)cc2=O)cc1	GSTO1 inh 59 | GSTO1 inh conf inactive
O=C(O)c1ccc(N=Nc2c(O)ccc3ncccc23)cc1	GSTO1 inh 60.2 | GSTO1 inh conf 41.4
CNCc1ccccc1Sc1cc(O)ccc1O	GSTO1 inh 89 | GSTO1 inh conf 55
COC(=O)C1Cc2c([nH]c3ccccc23)C2(CCN(Cc3ccccc3)CC2)N1 (stereo not given)	GSTO1 inh 62 | GSTO1 inh conf inactive
COc1ccc(C(C(=O)NC2CCCCC2)N(C(=O)CCl)c2ccc(Cl)cc2)cc1 (stereo not given)	GSTO1 inh 97 | GSTO1 inh conf 89 | GSTO1 ABPP inh 91
Cc1noc(C)c1S(=O)(=O)N(CC(=O)NC1CCC(C)CC1)c1ccc(C(C)C)cc1 (stereo not given)	none
CC(=O)Nc1ccc(C(=O)OCC(=O)N(c2ccccc2)C2CCS(=O)(=O)C2)cc1 (stereo not given)	none (no result: Fam108B inh, GSTO1 inh)
O=C(CCl)Nc1cccc(-c2cnc3ccccc3n2)c1	GSTO1 inh 69.0 | GSTO1 inh conf 94.2
COC(=O)CCC(=O)OC1(C)C(=O)C2=CN(c3ccccc3)C(c3ccc(OC)cc3)=CC2=C(Br)C1=O (stereo not given)	GSTO1 inh 45 | GSTO1 inh conf inactive
NC(=S)N/N=C/c1c[nH]c2ccc(OCc3ccccc3)cc12	none
CCCCN(CC(=O)NC1CC1)S(=O)(=O)c1ccc(OCC)cc1	none (no result: Fam108B inh, GSTO1 inh)
O=C1c2ccccc2C(=O)C2OC12 (stereo not given)	GSTO1 inh 76.1 | GSTO1 inh conf inactive
